Data on 40 compounds can be found in PubChem BioAssay AID488908 (National Center for Advancing Translational Sciences (NCATS), 2010).

Results filed as inconclusive are left out. Unmarked numbers belong to inactive results. Calls of active or inactive are those of the source. The call rests on the fitted dose curve; in most records, active means well fitted inhibition curve with a large enough effect; inconclusive means small, poorly fitted or top-dose-only effect; inactive means flat fitted curve, though single readings scatter.

This assay is described as follows: Secondary Assay for lipid storage modulators: Cytotoxcity for probe SAR. Particulars: Drosophila S3 cells viability, CellTiter-Glo luminescence, 24 h, with oleic acid added (1 µL, 400 µM); series mostly up to 46.1 µM; activity change, negative = cytotoxicity: at the top concentration. The text has this:
NIH Molecular Libraries Probe Production Centers Network [MLPCN] NIH Chemical Genomics Center [NCGC] MLPCN Grant: 1 R03 MH085686-01 Assay Submitter (PI): Beller, Mathias; Max-Planck-Institut fur Biophysikalische Chemie, Germany. NCGC Assay Overview: Storing lipids as a reservoir for energy or the anabolism of elementary metabolites is a common feature of probably all cells and is conserved from bacteria to humans. The universal cellular lipid storage organelle is the so-called lipid storage droplet (LD). Although ubiquitous, LDs share a simple structure composed of a hydrophobic core that harbors the storage lipids, which is shielded by a droplet-specific phospholipid monolayer to which proteins are attached. The current model of LD biogenesis involves an incorporation of the lipid core into the membrane leaflets of the endoplasmic reticulum (ER) followed by a subsequent budding-like maturation of a LD, which ultimately pinches off. Once released, LD volume can increase by localized lipogenesis or fusion of existing droplet. Storage lipids are re-mobilized enzymatically by lipase activity. Lipase regulation in the adipocyte is heavily studied and involves multiple components including catecholamine signaling, the LD-associated proteins Perilipin and comparative gene identification (CGI-58) and at least two lipases named hormone sensitive lipase (HSL) and adipocyte triglyceride lipase (ATGL). LD regulation outside of the adipocyte is poorly understood and only few components are known. However, there is an urgent need to learn more about ectopic fat depots as mislocalized storage of lipids, for example in the liver or muscle, is an eminent health problem associated with insulin resistance or the metabolic syndrome. We developed a laser-scanning cytometer assay to enable 1,536-well screening and combined the results of the small molecules screen with an RNAi database based on lipid storage. The compound was tested here for cytotoxcity using CellTiter-Glo.
Assay Protocol Summary: Cytotoxcity assay was performed with embryonic Drosophila S3 cells (Bloomington Drosophila Genomics Resource Center [DGRC]). We dispensed 4 uL of cells at 1.25 x 10^6 cells/mL into Greiner solid white 1,536-well plates with a bottle-valve solenoid-based dispenser (Aurora) to obtain 5,000 cells/well. A total of 23 nL of compound solution of different concentrations were transferred to the assay plates using a Kalypsys pin tool equipped with a 1,536-pin array containing 10-nL slotted pins (FP1S10, 0.457-mm diameter, 50.8 mm long; V&P Scientific). One microliter of oleic acid (400 uM) was added, and the plate was lidded with stainless steel rubber gasket lined lids containing pinholes. After 24 hrs of incubation at 24 degrees Celsius and 95% humidity, 4 uL of CellTiter-Glo (Promega) was added to the wells. Luminescence was detected on the Perkin Elmer ViewLux.
Background: ATP-based viability assays read luminescence as a measure of living cells.
As to `Cc1ccc(-c2cnc(SCC(=O)Nc3nc(C)cs3)n2Cc2ccco2)cc1`, the “activity change, negative = cytotoxicity” value is -11.2%.

In the case of `CCOc1ccc(CCNC(=O)c2cccc(C(=O)c3ccccc3)c2)cc1OCC`, the “activity change, negative = cytotoxicity” value is -21.3%.

For the compound `C[C@@H](NCCCc1cccc(C(F)(F)F)c1)c1cccc2ccccc12`, the Potency is 28.1 µM (active).

As to `CCOC(=O)C1CCCN(C(=O)C2(NC(=O)Nc3ccc(F)cc3F)CCCCC2)C1` (stereo not given), the “activity change, negative = cytotoxicity” value was -17.7%.

Take `O=C(NC1CCCc2c1cnn2-c1ccccc1F)c1ccc2ncccc2c1` (stereo not given): the Potency is 2.23 µM (active).

As for `COc1cc(NC(=S)N2CCN(c3ccccn3)CC2)c(OC)cc1Cl`, the “activity change, negative = cytotoxicity” value is -8.95%.

Consider `CCOc1ccc(CCNC(=O)C2COc3ccccc3O2)cc1OCC` (stereo not given), for which the “activity change, negative = cytotoxicity” value was -20.3%.

Take `O=C(NC1CCCc2c1cnn2-c1ccc(F)cc1F)c1ccc(C2(C(F)(F)F)N=N2)cc1` (stereo not given): the Potency was 3.97 µM (active).

On to `CN(C)Cc1ccc(-c2nc3cccc4c3n2CCNC4=O)cc1`, for which the “activity change, negative = cytotoxicity” value is -2.69%.

With `O=C(NC1CCCc2c1cnn2-c1ccc(F)cc1F)c1cccc(=O)[nH]1` (stereo not given), the Potency was 2.81 µM (active).

Take `O=C(NC1CCCc2c1cnn2-c1ccc(F)cc1F)c1cnccn1` (stereo not given): the Potency was 3.97 µM (active).

With `CCOC(=O)C1CCN(C(=O)C2(NC(=O)Nc3ccccc3Cl)CCC2)CC1`, the “activity change, negative = cytotoxicity” value is -4.57%.

Turning to `CCOc1ccc(CCNC(=O)c2ccc(N3N=C(C)CC3=O)cc2)cc1OCC`, the “activity change, negative = cytotoxicity” value is -8.66%.

On to `O=C(NCCc1ccc2c(c1)OCO2)c1cc2sccc2[nH]1`, for which the “activity change, negative = cytotoxicity” value was -4.89% [at 30.7 µM].

`CCOC(=O)C1CCN(C(=O)C(C)(C)NC(=O)Nc2ccccc2Cl)CC1`: the “activity change, negative = cytotoxicity” value was -7.62%.

Take `COc1ccc(Cl)cc1NC(=S)N1CCN(c2cccc(Cl)c2)CC1`: the “activity change, negative = cytotoxicity” value was -16.8%.

Consider `CCn1c(C(=O)NCCc2ccc(OC)c(OC)c2)cc2sccc21`, for which the “activity change, negative = cytotoxicity” value is -23.9%.

Consider `Cc1csc(NC(=O)CSc2ncc(-c3ccccc3)n2Cc2ccco2)n1`, for which the “activity change, negative = cytotoxicity” value is -14.8%.

As for `Cc1cc(SCc2sc(-c3ccc(C(F)(F)F)cc3)nc2C)ccc1OCC(=O)O`, the “activity change, negative = cytotoxicity” value is -12.1%.

Take `CCOC(=O)C1CCN(C(=O)CNC(=O)Nc2ccccc2Cl)CC1`: the “activity change, negative = cytotoxicity” value is 2.28%.

As to `CCOC(=O)C1CCN(C(=O)C2(NC(=O)Nc3ccccc3Cl)CCCCC2)CC1`, the “activity change, negative = cytotoxicity” value is -10.2%.

On to `COc1ccc(Cl)cc1NC(=S)N1CCN(c2ccc(F)cc2)CC1`, for which the “activity change, negative = cytotoxicity” value was -5.01%.

As for `O=C(NCCc1ccc2c(c1)OCO2)c1cc2sccc2n1Cc1ccccc1`, the “activity change, negative = cytotoxicity” value was -17.2%.

Consider `CCCn1c(-c2ccc(OC)cc2)cnc1SCC(=O)Nc1nc(C)c(C)s1`, for which the “activity change, negative = cytotoxicity” value was -22%.

`O=C(Cc1cccs1)Nc1nc(-c2ccncc2)cs1`: the “activity change, negative = cytotoxicity” value was -14.5%.

`O=C(NC1CCCc2c1cnn2-c1ccc(F)cc1F)c1ccccc1` (stereo not given): the Potency is 5.6 µM (active).

On to `CCOC(=O)C1CCN(C(=O)C2(NC(=O)Nc3ccc(F)cc3F)CCCCC2)CC1`, for which the “activity change, negative = cytotoxicity” value was -18.3%.

For `COc1nc(-c2ccc3c(c2)OCO3)n(-c2ccc(NC(=O)CSc3ccccc3)cc2)n1`, the “activity change, negative = cytotoxicity” value was -7.25%.

On to `O=C(Cc1cccs1)Nc1nc(-c2ccc(F)cc2)cs1`, for which the “activity change, negative = cytotoxicity” value is -25.4%.

With `O=C(NC1CCCc2c1cnn2-c1ccc(F)cc1F)c1cnon1` (stereo not given), the “activity change, negative = cytotoxicity” value was -12.7%.

Take `CCOC(=O)C1CCN(C(=O)C2(NC(=O)NCc3ccccc3)CCCCC2)CC1`: the “activity change, negative = cytotoxicity” value is -15.6%.

For the compound `O=C(NC1CCCc2c1cnn2-c1ccc(F)cc1F)c1ccncc1` (stereo not given), the Potency is 1.41 µM (active).

Take `CCOc1ccc(CCNC(=O)c2ccccn2)cc1OCC`: the “activity change, negative = cytotoxicity” value was -10.2%.

For `COc1ccc(-n2ncc3c2CCCC3NC(=O)c2cnc(C)cn2)cc1` (stereo not given), the Potency is 15.8 µM (active).

On to `CCn1c(-c2ccc(C)cc2)cnc1SCC(=O)Nc1nc(C)cs1`, for which the “activity change, negative = cytotoxicity” value is -26.7%.

Consider `O=C(NC1CCCc2c1cnn2-c1ccc(F)cc1F)c1ccc(F)cc1` (stereo not given), for which the Potency is 14.1 µM (active).

For `CCOc1ccc(CCNC(=O)C2(c3ccccc3)CC2)cc1OCC`, the “activity change, negative = cytotoxicity” value was -7.24%.

On to `CCOc1ccc(CCNC(=O)c2ccc(C3(C(F)(F)F)N=N3)cc2)cc1OCC`, for which the “activity change, negative = cytotoxicity” value was -8.66%.

`Cc1cn(-c2cc(NC(=O)c3ccc(C)c(Nc4nccc(-c5cccnc5)n4)c3)cc(C(F)(F)F)c2)cn1`: the “activity change, negative = cytotoxicity” value was -26%.

As for `O=C(NC1CCCc2c1cnn2-c1ccc(F)cc1F)c1ccc2cc[nH]c2c1` (stereo not given), the Potency is 22.3 µM (active).
